Laboratory results reported in PubChem BioAssay (EPA / NIEHS).
Inconclusive results are not listed. Active and inactive are the calls of the source. How the source made its calls: active means hit-call score of the fitted dose curve at least 0.9, where 1 is the maximum; inconclusive means response in the unintended direction; inactive means score below 0.9.

biological target: human Ephrin type-A Receptor 1 (EphA1), EPHA1 (gene 2041) (UniProt P21709); experiment: NVS_ENZ_hEphA1: NovaScreen (NVS) Enzymatic Assay for human Ephrin type-A Receptor 1 (EphA1) (AID 2283158);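 further: activity is signal loss versus DMSO meaning EphA1 kinase inhibition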
Procedure, shortened: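 Fluorescent substrate conversion, resolved by mobility-shift separation, measured 1 hour post-dosing using recombinant enzyme; signal loss relative to DMSO baseline. Single-concentration duplicates at 25 uM preceded singleton concentration series topping at 50 uM.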

Sequence of human Ephrin type-A Receptor 1 (EphA1), EPHA1 (gene 2041) (P21709 whole entry, looked up): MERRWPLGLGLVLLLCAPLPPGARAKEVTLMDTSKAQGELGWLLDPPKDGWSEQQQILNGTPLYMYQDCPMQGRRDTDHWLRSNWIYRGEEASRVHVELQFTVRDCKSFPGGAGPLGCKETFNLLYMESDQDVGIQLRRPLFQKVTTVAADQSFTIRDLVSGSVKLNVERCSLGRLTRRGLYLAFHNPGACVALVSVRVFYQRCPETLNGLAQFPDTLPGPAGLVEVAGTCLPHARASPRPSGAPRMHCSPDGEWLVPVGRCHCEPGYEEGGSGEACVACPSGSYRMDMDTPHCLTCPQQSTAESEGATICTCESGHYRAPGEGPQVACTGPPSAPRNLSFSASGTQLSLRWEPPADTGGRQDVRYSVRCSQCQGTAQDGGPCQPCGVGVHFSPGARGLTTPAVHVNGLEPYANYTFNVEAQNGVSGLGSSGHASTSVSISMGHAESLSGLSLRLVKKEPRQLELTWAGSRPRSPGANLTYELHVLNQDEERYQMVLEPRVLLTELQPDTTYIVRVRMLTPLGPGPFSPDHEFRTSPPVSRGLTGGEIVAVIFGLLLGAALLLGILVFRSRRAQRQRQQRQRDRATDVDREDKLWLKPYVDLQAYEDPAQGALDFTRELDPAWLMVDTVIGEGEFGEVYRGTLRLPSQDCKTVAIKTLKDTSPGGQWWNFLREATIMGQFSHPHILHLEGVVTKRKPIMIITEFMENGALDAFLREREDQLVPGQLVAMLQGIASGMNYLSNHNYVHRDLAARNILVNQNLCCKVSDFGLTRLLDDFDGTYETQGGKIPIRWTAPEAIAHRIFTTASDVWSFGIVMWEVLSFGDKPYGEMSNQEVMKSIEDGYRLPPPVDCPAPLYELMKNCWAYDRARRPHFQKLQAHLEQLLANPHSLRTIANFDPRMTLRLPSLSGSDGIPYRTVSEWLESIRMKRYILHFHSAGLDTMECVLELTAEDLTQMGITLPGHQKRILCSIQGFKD

outcome, inactive:
O=C1O[C@H]([C@@H](O)CO)C(O)=C1O, CC1(C)NC(=O)N(c2ccc([N+](=O)[O-])c(C(F)(F)F)c2)C1=O, CC(O)CC(C)(C)O (stereo unspecified), CCCCCc1ccc(N)cc1, Clc1cc(Cl)c2c(c1)N=C1CCCCCN1C2, CCCCCCCCN(C)CCCCCCCC

biological target: Glycogen synthase kinase-3 beta (Homo sapiens) (UniProt P49841); experiment: NVS_ENZ_hGSK3b: NovaScreen (NVS) Enzymatic Assay for human Glycogen Synthase Kinase-3 beta (GSK3b) (AID 2283165)
Procedure, shortened: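 Recombinant enzyme with specific fluorescent substrate, 1 h, product separated by electrophoretic mobility shift. Primary duplicate screen at 25 uM; actives (e.g. 30% inhibition) followed in singleton concentration-response to 50 uM. Signal loss fitted versus DMSO.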

Sequence of Glycogen synthase kinase-3 beta (Homo sapiens) (P49841 whole entry, looked up): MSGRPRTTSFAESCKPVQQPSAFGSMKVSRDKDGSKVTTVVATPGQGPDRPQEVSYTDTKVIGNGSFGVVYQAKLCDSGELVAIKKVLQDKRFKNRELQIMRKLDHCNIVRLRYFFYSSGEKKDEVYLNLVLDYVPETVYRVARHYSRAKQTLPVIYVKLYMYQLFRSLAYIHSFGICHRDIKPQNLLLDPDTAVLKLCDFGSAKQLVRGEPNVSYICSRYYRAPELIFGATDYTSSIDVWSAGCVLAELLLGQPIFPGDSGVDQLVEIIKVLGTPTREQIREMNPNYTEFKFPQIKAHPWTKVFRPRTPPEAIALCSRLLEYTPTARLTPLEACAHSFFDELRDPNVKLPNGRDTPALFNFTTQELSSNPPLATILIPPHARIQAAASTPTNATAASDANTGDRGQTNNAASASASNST

outcome, inactive:
O=C(O)c1ccccc1-n1cc(C(=O)O)c(=O)c2cc(Nc3c(F)cc(F)cc3Cl)c(Cl)cc21, Clc1cc(Cl)c2c(c1)N=C1CCCCCN1C2, O=c1ccc2ccccc2o1, Oc1ccccc1, CC1=CC(=O)/C(=C(/C)O)C(=O)O1, CCCCCCCCCCCCO

biological target: human Janus Kinase 2 (Jak2), JAK2 (gene 3717) (UniProt O60674); experiment: NVS_ENZ_hJak2: NovaScreen (NVS) Enzymatic Assay for human Janus Kinase 2 (Jak2) (AID 2283169)
Procedure, shortened: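 Cell-free recombinant human JAK2 enzyme activity assay, fluorescence/electrophoretic mobility shift read 1 h after dosing. Screened in duplicate at 25 uM, then concentration-response up to 50 uM; activity as signal loss relative to DMSO.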

Sequence of human Janus Kinase 2 (Jak2), JAK2 (gene 3717) (O60674 whole entry, looked up): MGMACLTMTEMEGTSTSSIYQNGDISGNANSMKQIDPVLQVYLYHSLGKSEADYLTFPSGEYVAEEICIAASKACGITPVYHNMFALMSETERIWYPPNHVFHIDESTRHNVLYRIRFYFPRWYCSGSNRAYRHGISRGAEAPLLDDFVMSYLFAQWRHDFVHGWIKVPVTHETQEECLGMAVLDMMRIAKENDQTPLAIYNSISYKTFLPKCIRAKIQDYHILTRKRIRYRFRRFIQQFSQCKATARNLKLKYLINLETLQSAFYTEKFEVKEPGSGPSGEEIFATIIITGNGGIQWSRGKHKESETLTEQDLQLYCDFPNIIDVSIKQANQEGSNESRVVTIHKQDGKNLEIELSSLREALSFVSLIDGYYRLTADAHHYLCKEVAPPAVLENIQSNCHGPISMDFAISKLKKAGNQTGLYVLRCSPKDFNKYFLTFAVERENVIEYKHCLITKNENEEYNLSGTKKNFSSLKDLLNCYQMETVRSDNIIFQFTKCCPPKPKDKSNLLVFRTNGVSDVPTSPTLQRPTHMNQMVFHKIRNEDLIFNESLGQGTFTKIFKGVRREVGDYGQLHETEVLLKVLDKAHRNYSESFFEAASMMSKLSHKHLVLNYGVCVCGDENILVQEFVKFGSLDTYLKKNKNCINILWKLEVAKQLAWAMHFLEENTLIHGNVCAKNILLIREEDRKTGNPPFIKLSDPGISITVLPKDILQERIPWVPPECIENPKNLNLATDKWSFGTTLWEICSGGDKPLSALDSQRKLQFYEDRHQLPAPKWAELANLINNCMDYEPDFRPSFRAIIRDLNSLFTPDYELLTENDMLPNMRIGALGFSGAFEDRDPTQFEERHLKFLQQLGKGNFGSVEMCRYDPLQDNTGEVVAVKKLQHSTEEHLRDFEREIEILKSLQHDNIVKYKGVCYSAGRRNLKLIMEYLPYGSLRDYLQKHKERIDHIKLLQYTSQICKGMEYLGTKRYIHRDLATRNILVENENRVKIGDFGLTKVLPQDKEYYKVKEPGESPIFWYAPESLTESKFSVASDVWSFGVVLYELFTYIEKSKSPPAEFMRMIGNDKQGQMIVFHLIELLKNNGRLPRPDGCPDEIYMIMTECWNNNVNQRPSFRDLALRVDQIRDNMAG

outcome, inactive:
O=C(OCCCCCCOC(=O)c1ccccc1)c1ccccc1, O=C(O)c1ccccc1C(=O)OCc1ccccc1, CCO[Si](CCCNC(N)=O)(OCC)OCC, CCN(CC)C(=O)c1cc(S(=O)(=O)Cc2ccccc2)c(N2CCC(c3ccccc3)CC2)cc1N(CC)CCN(C)C
